# The supplement of paper PMC8285479
# ± gives the standard deviation of the averaged measurements. The full ranking holds about 1,900 compounds; the median of “normalised cell viability (NPI; 0 = phenylarsine oxide control, 1 = DMSO control)” is about 1, and the lowest 2% start at about 0.039. The entries come from a sample that favours the lowest values as a whole.
# Tested on: NCI-H1944
# Assay: normalised cell viability (NPI; 0 = phenylarsine oxide control, 1 = DMSO control) (fraction of DMSO control); NCI-H1944 is a non-small cell lung cancer line; higher = more viable cells (less compound toxicity)
# Details: 6 days
# [1] = glucocorticoid arm: hydrocortisone 2.75 uM co-treatment, compound 1 µM
# [2] = glucocorticoid arm: hydrocortisone 2.75 uM co-treatment, compound 5 µM
# [3] = glucocorticoid arm: hydrocortisone 2.75 uM pre-treated 2 days and continued, compound 1 µM
# [4] = glucocorticoid arm: hydrocortisone 2.75 uM pre-treated 2 days and continued, compound 5 µM
# [5] = glucocorticoid arm: vehicle, compound 1 µM
# [6] = glucocorticoid arm: vehicle, compound 5 µM
# 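Note: CTB read-out in 384-well plates, triplicate wells, NPI normalised per plate against 1 µM phenylarsine oxide (0) and 0.1% DMSO (1) controls.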
SMILES,normalised cell viability [1],normalised cell viability [2],normalised cell viability [3],normalised cell viability [4],normalised cell viability [5],normalised cell viability [6]
Cc1ccc([N+](=O)[O-])cc1S(=O)(=O)N(C)/N=C/c1cnc2ccc(Br)cn12,0.025 ± 0.0023,0.0304 ± 0.0032,0.0674 ± 0.0086,0.0802 ± 0.022,0.0104 ± 0.005,0.00623 ± 0.0011
Cc1ccc([N+](=O)[O-])cc1S(=O)(=O)N(C)C,1 ± 0.018,0.9945 ± 0.0095,1 ± 0.011,0.978 ± 0.028,1.004 ± 0.0094,1.007 ± 0.0052
CCCCC/C=C\C[C@@H](O)/C=C/c1cccc(C[C@@H](O)CCCCO)n1,1.005 ± 0.0081,1.05 ± 0.04,1.01 ± 0.015,1.04 ± 0.011,1.013 ± 0.0058,1.027 ± 0.0058
OC[C@H]1O[C@@H](n2cnc3c(N[C@H]4CCC[C@@H]4O)ncnc32)[C@H](O)[C@@H]1O,1.017 ± 0.0058,1.01 ± 0.027,1.01 ± 0.01,1.01,0.993 ± 0.015,0.9927 ± 0.0095
CC[n+]1c(/C=C/C=C2/N(C)c3ccccc3C2(C)C)sc2ccccc21,0.467 ± 0.026,0.434 ± 0.017,0.901 ± 0.032,0.798 ± 0.02,0.237 ± 0.0069,0.112 ± 0.0067
NC(N)=N[C@@H](CCC(=O)O)C(=O)O [alpha-Guanidinoglutaric acid],1.01 ± 0.01,0.983 ± 0.01,1.006 ± 0.0063,1.01 ± 0.021,0.9917 ± 0.0038,1.002 ± 0.0072
CCCCCCCCOc1ccccc1C(=O)Nc1ccc(C(=O)OCC[N+](C)(CC)CC)cc1 [Otilonium Bromide],1.03 ± 0.01,1.03 ± 0.026,1.01 ± 0.026,1.03 ± 0.025,1.007 ± 0.0058,1.003 ± 0.0058
CC[C@@H]1C(=O)N(C)c2cnc(Nc3ccc(C(=O)NC4CCN(C)CC4)cc3OC)nc2N1C1CCCC1,0.535 ± 0.026,0.4 ± 0.057,0.797 ± 0.042,0.592 ± 0.083,0.0889 ± 0.011,0.0658 ± 0.0046
COc1cc(C(=O)NC2CCN(C)CC2)ccc1Nc1ncc2c(n1)N(C1CCCC1)CC(F)(F)C(=O)N2C,0.354 ± 0.024,0.359 ± 0.031,0.73 ± 0.022,0.7627 ± 0.007,0.066 ± 0.0089,0.0695 ± 0.004
CC[C@@H]1C(=O)N(C)c2cnc(Nc3ccc(C(=O)N[C@H]4CC[C@H](N5CCN(CC6CC6)CC5)CC4)cc3OC)nc2N1C(C)C [BI6727 (Volasertib)],0.346 ± 0.023,0.201 ± 0.025,0.58 ± 0.017,0.213 ± 0.15,0.0771 ± 0.019,0.0219 ± 0.0034
